Results filed as inconclusive are left out. A number with no mark means an inactive call. Active and inactive are the calls of the source. Calls follow the shape of the full dose curve.
These compounds were tested against Progesterone receptor (Homo sapiens) (UniProt P06401) (assay: qHTS assay to identify small molecule agonists of the progesterone receptor (PR) signaling pathway (AID 1346784; also: nearly all actives have a fitted effect of over 30% in size)). Conditions: PR-UAS-bla HEK293T, beta-lactamase FRET ratio, 16 h; series mostly up to 92.4 µM; activation: at the top concentration.
Sequence of Progesterone receptor (Homo sapiens) (P06401 whole entry, looked up): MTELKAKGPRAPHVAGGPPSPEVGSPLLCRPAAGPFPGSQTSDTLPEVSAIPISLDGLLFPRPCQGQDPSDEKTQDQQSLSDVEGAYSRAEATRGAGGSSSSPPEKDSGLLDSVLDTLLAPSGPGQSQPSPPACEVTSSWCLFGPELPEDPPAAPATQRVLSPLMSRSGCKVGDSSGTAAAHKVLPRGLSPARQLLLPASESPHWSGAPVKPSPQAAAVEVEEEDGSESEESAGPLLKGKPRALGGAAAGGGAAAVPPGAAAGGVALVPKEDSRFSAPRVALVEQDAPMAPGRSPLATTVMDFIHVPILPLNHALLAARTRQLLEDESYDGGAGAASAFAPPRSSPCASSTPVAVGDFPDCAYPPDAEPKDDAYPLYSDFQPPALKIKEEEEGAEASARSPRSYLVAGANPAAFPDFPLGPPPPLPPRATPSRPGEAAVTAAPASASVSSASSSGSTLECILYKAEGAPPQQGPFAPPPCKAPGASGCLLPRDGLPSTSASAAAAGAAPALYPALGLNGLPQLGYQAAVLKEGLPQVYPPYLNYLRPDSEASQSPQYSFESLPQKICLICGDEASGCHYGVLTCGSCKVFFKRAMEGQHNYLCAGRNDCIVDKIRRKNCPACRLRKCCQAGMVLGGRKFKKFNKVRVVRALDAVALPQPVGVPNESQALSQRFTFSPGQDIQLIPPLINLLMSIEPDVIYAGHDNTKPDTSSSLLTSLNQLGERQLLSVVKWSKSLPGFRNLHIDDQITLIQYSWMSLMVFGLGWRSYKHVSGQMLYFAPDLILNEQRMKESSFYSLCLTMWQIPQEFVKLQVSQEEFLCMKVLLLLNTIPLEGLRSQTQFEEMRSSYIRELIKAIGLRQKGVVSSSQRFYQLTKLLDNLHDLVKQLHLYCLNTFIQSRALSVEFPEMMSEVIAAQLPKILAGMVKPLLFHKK
Text: U.S. Tox21 Program National Center for Advancing Translational Sciences [NCATS] NIH Chemical Genomics Center [NCGC] U.S. Environmental Protection Agency [EPA] National Institutes of Environmental Health Sciences [NIEHS] National Toxicology Program [NTP] U.S. Food and Drug Administration [FDA] […] Endocrine disrupting chemicals (EDCs) and their interactions with steroid hormone receptors like PR causes disruption of normal endocrine function. To identify the compounds that activate PR signaling, a PR-UAS-bla GripTite cell line i.e. PR-UAS-bla HEK 293T (Invitrogen, Carlsbad, CA, USA) containing a beta-lactamase reporter gene under the control of an Upstream Activator Sequence (UAS) was used to screen Tox21 10K compound library.
Tox21 Assay Protocol Summary: PR-UAS-bla HEK 293T cells were dispensed at 3,000 cells/5 uL of assay medium containing 2% charcoal stripped FBS per well into black wall/clear-bottom 1536-well plates using a Multidrop Combi (ThermoFisher Scientific, Waltham, MA) dispenser. After the assay plates were incubated at a 37C and 5% CO2 for 6hr, 23 nL of compounds dissolved in DMSO, positive controls or DMSO only was transferred to the assay plate by a Pintool station (Kalypsys, San Diego, CA). The plates were incubated at 37C and 5% CO2 for 16hr. Then 1 uL of LiveBLAzer B/G FRET substrate was added using a BioRAPTR FRD (Flying Reagent Dispenser, Aurora Discovery, San Diego, CA). After the plates were incubated at room temperature for 2 hours, fluorescence intensity was measured by an Envision plate reader (PerkinElmer, Shelton, CT).
% is scaled to controls: 0 for no effect and ±100 for the full control effect; potency is read from the fitted curve at half-maximal effect.

Row | Compound | activation | Potency
1 | Oc1c(Cl)cc(Cl)c2cccnc12 | -10.3% [at 42.5 µM] | –
2 | CCCN(CCC)C(=O)C(CCC(=O)OCCCN1CCN(CCOC(=O)Cc2c(C)n(C(=O)c3ccc(Cl)cc3)c3ccc(OC)cc23)CC1)NC(=O)c1ccccc1 (stereo not given) | 7.51% [at 42.5 µM] | –
3 | Cc1ccc(O)c(C(C)(C)C)c1 | – | inactive
4 | O=C(NO)C1(NS(=O)(=O)c2ccc(Oc3ccc(F)cc3)cc2)CCOCC1 | -0.916% | –
5 | CC(C)(C)C(=O)OCOC(=O)[C@@H]1N2C(=O)[C@@H](NC(=O)[C@H](N)c3ccccc3)[C@H]2SC1(C)C | -5.29% [at 42.5 µM] | –
6 | COc1cc(-c2ccc(N=C=O)c(OC)c2)ccc1N=C=O | 0.202% [at 42.5 µM] | –
7 | O=c1c(-c2ccccc2)c1-c1ccccc1 | -17.9% [at 42.5 µM] | –
8 | O=C(O)c1c(Cl)cccc1Cl | -2.07% | –
9 | COC(=O)C1=C(C)NC(C)=C(C(=O)OCCc2ccc(N3CCN(C(c4ccccc4)c4ccccc4)CC3)cc2)C1c1cccc([N+](=O)[O-])c1 (stereo not given) | -0.0318% [at 42.5 µM] | –
10 | CCCCN1C(=O)[C@@H]([C@H](O)C2CCCCC2)NC(=O)C12CCN(Cc1ccc(Oc3ccc(C(=O)O)cc3)cc1)CC2 | -1.84% | –
11 | O=C1c2c(O)ccc(Nc3ccc(CCO)cc3)c2C(=O)c2c([N+](=O)[O-])ccc(O)c21 | -1.05% | –
12 | COC(=O)c1cc(Cl)ccc1OC | -0.492% [at 42.5 µM] | –
13 | CC(C)(C)CC(C)(C)c1ccc(OCCOCC[N+](C)(C)Cc2ccccc2)cc1 | 3.93% [at 42.5 µM] | –
14 | CCCCCCCC(=O)[O-].CCCCCCCC(=O)[O-].[Zn+2] | 0.446% [at 42.5 µM] | –
15 | N#CC1(c2ccc(F)cc2)CCC(=O)CC1 | -0.0628% [at 42.5 µM] | –
16 | CSc1ccc(C(=O)c2[nH]c(=O)[nH]c2C)cc1 | -3.11% [at 42.5 µM] | –
17 | NC(=O)CC[C@@H]1NC(=O)[C@H](Cc2ccccc2)NC(=O)[C@H](Cc2ccc(O)cc2)NC(=O)CCSSC[C@@H](C(=O)N2CCC[C@H]2C(=O)N[C@@H](CCCN=C(N)N)C(=O)NCC(N)=O)NC(=O)[C@H](CC(N)=O)NC1=O | 4.03% [at 42.5 µM] | –
18 | NC(=O)NS(=O)(=O)c1ccc(N)cc1 | 2.14% [at 42.5 µM] | –
19 | COc1ccc(C(=O)/C(Br)=C\C(=O)O)cc1 | -19.5% | –
20 | Cn1cc(C(=O)[C@@H]2CCc3nc[nH]c3C2)c2ccccc21 | -1.34% [at 42.5 µM] | –

Row | Compound | activation | Potency
21 | C[n+]1ccn(Cc2ccccc2)c1 | 3.18% | –
22 | Cc1oc(-c2ccccc2)nc1CCC(=O)c1ccc(CC2SC(=O)NC2=O)cc1 (stereo not given) | 2.25% [at 42.5 µM] | –
23 | CCOC(=O)O[C@]1(C(=O)OCCl)CC[C@H]2[C@@H]3CCC4=CC(=O)C=C[C@]4(C)[C@H]3[C@@H](O)C[C@@]21C | – | 188 nM (active)
24 | NNc1nc(-c2ccc([N+](=O)[O-])cc2)cs1 | 7.82% | –
25 | CC1(C)CCC(C)(C)c2cc(C(=O)Nc3ccc(C(=O)O)cc3)ccc21 | -1.81% | –
26 | O=Cc1cc(O)ccc1Br | – | 983 nM (active)
27 | Cc1cccc(CN2CCN(C(c3ccccc3)c3ccc(Cl)cc3)CC2)c1 (stereo not given) | 7.5% [at 42.5 µM] | –
28 | CCCCCCCCCCCCCCCS(=O)(=O)Oc1ccccc1 | 1.89% [at 42.5 µM] | –
29 | CCN(Cc1cccnc1)C(=O)c1cccc(Cl)c1[C@]1(C)C(=O)N(Cc2ccc(OC)cc2OC)c2ccc(Cl)cc21 | 3.62% | –
30 | Cc1ccc(O)c2ncccc12 | -0.149% [at 42.5 µM] | –
31 | Cc1cc(O)c(Cl)c(C)c1Cl | 0.462% | –
32 | CC1=NC(C)OC1C (stereo not given) | 3.75% | –
33 | CCc1oc2ccccc2c1C(=O)c1cc(Br)c(O)c(Br)c1 | -1.96% [at 42.5 µM] | –
34 | CC[C@H](c1ccc(O)cc1)[C@@H](CC)c1ccc(O)cc1 | 0.412% [at 42.5 µM] | –
35 | O=C(O)c1cc(O)c2c(c1)C(=O)c1cccc(O)c1C2=O | 3.18% | –
36 | O=c1[nH]sc2cc(Cl)ccc12 | -10.6% [at 42.5 µM] | –
37 | CN(C)CCCOC1(Cc2ccccc2)CCCCCC1 | -4.96% [at 42.5 µM] | –
38 | Cc1ccc(-n2nc(C(C)(C)C)cc2NC(=O)Nc2ccc(OCCN3CCOCC3)c3ccccc23)cc1 | 12.6% [at 42.5 µM] | –
39 | O=CC=C(c1ccccc1)c1ccccc1 | -7.35% | –
40 | CC(C)=CCOc1ccc(/C=C/C(=O)c2ccc(OCC=C(C)C)cc2OCC(=O)O)cc1 | -13% [at 42.5 µM] | –

— PubChem BioAssay (Tox21)
